Holding throughout (set-up): scale not given: direction of the effect not stated beside the values
For assay [1], the target named is Protein translocase subunit SecA (Escherichia coli (strain K12)) (UniProt P10408). Briefly: Assay to Identify E. coli SecA ATPase Inhibitors. The assay is classed as functional. Conditions: 30 µM.
Assay [2] concerns the target T1, Ubiquitin-activating enzyme e1, putative (Leishmania donovani (strain BPK282A1)) (UniProt E9BSI1).
T1 sequence (whole entry): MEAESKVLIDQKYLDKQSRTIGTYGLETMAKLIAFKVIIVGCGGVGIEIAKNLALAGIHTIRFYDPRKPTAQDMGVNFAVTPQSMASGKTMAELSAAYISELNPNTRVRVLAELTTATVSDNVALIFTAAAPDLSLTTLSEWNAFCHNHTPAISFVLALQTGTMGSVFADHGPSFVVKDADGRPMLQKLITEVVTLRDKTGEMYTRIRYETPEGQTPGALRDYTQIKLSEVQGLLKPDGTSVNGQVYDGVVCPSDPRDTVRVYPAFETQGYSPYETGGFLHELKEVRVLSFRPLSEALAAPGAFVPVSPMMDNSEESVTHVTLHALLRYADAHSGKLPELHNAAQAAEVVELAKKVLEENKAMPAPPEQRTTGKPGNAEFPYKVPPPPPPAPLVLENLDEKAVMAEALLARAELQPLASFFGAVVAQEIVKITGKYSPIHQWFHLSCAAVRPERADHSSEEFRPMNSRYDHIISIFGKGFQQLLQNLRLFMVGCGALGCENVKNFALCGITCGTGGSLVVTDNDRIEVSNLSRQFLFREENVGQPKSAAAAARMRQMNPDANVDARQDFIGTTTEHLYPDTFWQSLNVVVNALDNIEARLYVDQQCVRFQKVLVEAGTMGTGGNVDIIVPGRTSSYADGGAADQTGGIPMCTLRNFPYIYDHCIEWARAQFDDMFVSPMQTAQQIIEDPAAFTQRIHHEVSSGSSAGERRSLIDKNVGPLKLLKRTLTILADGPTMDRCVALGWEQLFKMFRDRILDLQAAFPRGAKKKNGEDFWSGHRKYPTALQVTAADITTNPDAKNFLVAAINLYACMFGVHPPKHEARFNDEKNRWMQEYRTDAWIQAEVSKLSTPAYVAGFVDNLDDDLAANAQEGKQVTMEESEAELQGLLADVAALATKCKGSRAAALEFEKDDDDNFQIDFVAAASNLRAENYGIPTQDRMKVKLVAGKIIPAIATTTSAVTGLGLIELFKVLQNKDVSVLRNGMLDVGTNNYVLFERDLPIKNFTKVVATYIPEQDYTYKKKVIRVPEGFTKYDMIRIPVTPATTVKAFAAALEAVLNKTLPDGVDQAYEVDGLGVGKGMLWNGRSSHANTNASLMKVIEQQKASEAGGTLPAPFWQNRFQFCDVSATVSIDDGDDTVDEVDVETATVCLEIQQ
Briefly: Leishmania donovani Ubiquitin Activating Enzyme (LdE1). To be noted: 30 µM. The assay is classed as functional.

Assay [3] has as its target AMP-activated protein kinase, AMPK (Homo sapiens) (UniProt P54646+O43741+P54619+Q9UGJ0+Q9Y478+Q13131+Q9UGI9). In words: AMP-dependent Kinase enzyme assay. An in vitro enzyme assay that detects ADP turnover that is directly proportional to AMPK activity. This uses naive AMPK that is activated during the assay with MK-8722. The assay is classed as functional. Conditions: 30 µM.

Assay [4] has as its target Sialic acid-binding Ig-like lectin 9 (Homo sapiens) (UniProt Q9Y336). In words: Hs-Siglec9 ALPHAscreen SOP 20170721. Conditions: 10 µM. (Bead proximity is the source of the signal in Alpha formats.)
The next assay has as its system Trypanosoma cruzi. In words: Trypanosoma cruzi phosphomannomutase and mannose-1-phosphate guanylyltransferase assay. The assay is classed as functional. To be noted: 10 µM.
The target in assay [5] is T2, Arginase-2, mitochondrial (Homo sapiens) (UniProt P78540).
T2 sequence (whole entry): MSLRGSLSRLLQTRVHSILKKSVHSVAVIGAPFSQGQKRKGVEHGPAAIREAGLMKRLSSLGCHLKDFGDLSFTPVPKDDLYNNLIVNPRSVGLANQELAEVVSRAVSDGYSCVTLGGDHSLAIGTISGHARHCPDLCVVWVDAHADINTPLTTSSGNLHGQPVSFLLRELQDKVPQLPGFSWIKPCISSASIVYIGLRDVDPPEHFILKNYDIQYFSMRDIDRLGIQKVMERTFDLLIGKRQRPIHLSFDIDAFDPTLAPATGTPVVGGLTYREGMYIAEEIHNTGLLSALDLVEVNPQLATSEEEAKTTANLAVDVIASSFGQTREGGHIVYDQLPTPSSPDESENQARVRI
Briefly: in vitro enzyme assay to detect the production of urea directly proportional to the activity of Arginase II. Note: in the data most compounds retested in dose-response had high values. The assay is classed as functional. Conditions: 33.3 µM.

Assay [6] has as its target T3, Proteasome subunit beta (Trypanosoma cruzi) (UniProt O96673).
T3 sequence (whole entry): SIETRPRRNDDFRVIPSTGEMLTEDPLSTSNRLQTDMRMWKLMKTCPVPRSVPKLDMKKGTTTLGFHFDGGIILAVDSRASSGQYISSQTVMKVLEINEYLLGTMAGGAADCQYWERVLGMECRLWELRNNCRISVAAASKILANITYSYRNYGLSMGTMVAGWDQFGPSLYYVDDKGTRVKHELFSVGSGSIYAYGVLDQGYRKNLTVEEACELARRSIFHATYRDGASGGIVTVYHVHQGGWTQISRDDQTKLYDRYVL
Briefly: Trypanosoma cruzi proteasome chymotrypsin-like activity (TcProtChymo) assay. Note: in the data most compounds retested in dose-response had high values. The format is functional. Conditions: 9.37 µM.

The species entered for the next assay is Homo sapiens. In words: To identify inhibition of the IFN signalling (Jak-Stat) pathway via expression of an eGFP reporter gene under the control of an IFN-stimulated response element (ISRE) containing MxA promoter. Conditions: 30 µM. The assay is classed as functional.
The target of assay [7] is T4, Tyrosyl-tRNA synthetase, putative (Trypanosoma cruzi (strain CL Brener)) (UniProt Q4DSP6).
T4 sequence (whole entry): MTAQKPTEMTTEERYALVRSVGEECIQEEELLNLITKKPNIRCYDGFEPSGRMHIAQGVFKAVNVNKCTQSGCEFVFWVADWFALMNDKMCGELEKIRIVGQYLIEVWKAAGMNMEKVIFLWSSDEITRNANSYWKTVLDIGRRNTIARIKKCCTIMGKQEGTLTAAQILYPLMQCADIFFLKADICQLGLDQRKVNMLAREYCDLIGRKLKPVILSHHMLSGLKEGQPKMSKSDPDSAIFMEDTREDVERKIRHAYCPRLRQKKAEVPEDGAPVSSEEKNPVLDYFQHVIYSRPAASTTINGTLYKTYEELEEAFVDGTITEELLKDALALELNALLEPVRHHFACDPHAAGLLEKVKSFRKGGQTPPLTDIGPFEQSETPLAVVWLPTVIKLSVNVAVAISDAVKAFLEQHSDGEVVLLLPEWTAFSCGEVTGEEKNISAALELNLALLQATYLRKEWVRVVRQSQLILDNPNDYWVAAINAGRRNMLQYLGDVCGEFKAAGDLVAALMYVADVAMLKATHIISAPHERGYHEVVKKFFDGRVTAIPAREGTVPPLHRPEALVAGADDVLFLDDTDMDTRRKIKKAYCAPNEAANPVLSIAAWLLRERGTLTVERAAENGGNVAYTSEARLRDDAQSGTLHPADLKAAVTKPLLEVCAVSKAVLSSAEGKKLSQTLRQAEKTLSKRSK
Briefly: Trypanosoma cruzi tyrosyl tRNA synthetase (TcYRS) _High Tyrosine SOP. Note: in the data most compounds retested in dose-response had high values. The assay is classed as functional. To be noted: 30 µM.

Assay [8] concerns the target T4, Tyrosyl-tRNA synthetase, putative (Trypanosoma cruzi (strain CL Brener)). In words: Trypanosoma cruzi tyrosyl tRNA synthetase (TcYRS) SOP. The assay is classed as functional. To be noted: 30 µM.
Assay [9] has as its target Chromo domain-containing protein 1 (Saccharomyces cerevisiae (strain ATCC 204508 / S288c) (Baker's yeast)) (UniProt P32657). Briefly: ScCHD-1 Enzyme Inhibition Assay. Note: in the data most compounds retested in dose-response had high values. The assay is classed as functional. Conditions: 30 µM.

For some of these results: Results with a measured potency or affinity are listed apart.

Sialic acid-binding Ig-like lectin 9 (Homo sapiens), sequence (Q9Y336 whole entry): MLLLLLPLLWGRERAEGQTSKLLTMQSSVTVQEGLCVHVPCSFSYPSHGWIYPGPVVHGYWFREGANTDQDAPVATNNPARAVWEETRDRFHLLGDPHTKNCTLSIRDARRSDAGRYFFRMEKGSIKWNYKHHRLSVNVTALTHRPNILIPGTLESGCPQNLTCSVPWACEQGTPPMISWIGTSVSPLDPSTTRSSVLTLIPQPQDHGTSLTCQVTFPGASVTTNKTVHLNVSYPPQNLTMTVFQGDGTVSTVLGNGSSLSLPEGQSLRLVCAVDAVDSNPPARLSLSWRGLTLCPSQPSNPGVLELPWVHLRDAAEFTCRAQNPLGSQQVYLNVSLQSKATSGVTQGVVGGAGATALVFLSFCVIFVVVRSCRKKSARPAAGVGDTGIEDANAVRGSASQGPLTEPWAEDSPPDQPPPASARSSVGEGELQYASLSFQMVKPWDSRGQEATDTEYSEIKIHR
Chromo domain-containing protein 1 (Saccharomyces cerevisiae (strain ATCC 204508 / S288c) (Baker's yeast)), sequence (P32657 whole entry, the tested form may be a part): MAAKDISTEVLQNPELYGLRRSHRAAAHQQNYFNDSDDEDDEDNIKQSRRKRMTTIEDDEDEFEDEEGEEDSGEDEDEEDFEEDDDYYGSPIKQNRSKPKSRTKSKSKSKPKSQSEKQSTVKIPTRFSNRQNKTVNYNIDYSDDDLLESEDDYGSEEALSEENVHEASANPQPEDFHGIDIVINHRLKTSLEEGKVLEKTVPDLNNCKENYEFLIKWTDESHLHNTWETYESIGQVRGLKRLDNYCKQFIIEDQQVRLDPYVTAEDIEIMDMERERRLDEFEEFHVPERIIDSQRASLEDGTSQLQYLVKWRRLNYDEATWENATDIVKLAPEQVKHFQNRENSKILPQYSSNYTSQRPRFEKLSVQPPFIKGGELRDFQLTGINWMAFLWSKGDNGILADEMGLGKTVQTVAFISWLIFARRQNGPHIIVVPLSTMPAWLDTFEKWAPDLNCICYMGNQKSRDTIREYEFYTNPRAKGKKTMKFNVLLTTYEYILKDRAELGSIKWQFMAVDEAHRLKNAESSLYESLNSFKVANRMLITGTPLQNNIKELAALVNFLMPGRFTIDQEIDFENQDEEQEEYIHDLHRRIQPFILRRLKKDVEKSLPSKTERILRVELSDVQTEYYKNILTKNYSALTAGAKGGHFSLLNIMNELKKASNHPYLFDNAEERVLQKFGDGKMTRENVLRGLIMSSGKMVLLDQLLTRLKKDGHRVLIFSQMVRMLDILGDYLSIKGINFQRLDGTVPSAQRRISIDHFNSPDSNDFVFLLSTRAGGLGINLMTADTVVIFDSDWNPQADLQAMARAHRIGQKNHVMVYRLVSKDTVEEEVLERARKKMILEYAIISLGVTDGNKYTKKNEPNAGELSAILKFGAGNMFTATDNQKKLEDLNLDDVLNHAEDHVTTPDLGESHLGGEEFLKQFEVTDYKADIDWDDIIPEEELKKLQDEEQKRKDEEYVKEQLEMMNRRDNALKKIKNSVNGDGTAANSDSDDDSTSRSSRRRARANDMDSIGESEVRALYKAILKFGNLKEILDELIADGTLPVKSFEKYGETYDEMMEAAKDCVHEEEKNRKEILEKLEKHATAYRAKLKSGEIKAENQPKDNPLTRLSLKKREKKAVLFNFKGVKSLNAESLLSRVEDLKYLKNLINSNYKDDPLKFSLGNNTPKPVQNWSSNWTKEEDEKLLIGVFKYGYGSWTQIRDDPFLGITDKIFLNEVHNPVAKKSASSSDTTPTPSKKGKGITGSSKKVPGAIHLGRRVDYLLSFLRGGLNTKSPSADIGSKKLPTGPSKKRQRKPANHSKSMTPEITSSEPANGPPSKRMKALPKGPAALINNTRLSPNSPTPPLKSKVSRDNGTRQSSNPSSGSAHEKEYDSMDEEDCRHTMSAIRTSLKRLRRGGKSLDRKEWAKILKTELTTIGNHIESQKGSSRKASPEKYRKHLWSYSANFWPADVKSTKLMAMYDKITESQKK
Protein translocase subunit SecA (Escherichia coli (strain K12)), sequence (P10408 whole entry): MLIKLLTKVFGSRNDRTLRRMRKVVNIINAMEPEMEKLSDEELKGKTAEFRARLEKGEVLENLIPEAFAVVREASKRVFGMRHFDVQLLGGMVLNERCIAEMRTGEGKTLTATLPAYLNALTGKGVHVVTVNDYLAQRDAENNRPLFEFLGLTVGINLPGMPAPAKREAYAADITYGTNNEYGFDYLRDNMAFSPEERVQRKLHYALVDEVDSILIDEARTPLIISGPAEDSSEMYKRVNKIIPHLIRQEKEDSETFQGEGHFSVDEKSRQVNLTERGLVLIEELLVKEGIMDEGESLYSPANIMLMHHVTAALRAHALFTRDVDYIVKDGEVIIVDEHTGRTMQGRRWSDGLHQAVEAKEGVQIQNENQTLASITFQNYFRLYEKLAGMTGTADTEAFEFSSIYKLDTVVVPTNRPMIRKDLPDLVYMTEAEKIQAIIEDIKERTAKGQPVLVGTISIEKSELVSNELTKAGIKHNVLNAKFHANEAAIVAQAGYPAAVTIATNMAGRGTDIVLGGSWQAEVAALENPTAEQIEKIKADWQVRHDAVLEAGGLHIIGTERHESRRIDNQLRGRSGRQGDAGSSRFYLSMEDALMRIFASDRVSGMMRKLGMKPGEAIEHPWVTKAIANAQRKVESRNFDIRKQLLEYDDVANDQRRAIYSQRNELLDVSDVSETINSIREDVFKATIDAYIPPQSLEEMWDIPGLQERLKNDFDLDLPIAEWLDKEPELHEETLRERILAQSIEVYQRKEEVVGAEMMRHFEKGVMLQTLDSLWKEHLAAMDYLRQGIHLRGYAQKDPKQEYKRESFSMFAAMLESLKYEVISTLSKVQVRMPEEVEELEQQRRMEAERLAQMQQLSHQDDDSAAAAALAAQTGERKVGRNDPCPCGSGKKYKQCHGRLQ

As for `Cn1ccc(C(=O)NC2CCC23CCN(Cc2cccnc2)CC3)c1` (stereo unspecified), the Percent Effect was -1.54% in assay [1]; 2.74% in [2]; 5.78% in assay [3]; 0.617% in assay [4]; 0% in the assay with Trypanosoma cruzi; 0.399% in [5]. Moreover, the Percent Effect is 5.39% in assay [6]; 2.32% in the assay filed under Homo sapiens; -1.04% in assay [7]; -3.7% in assay [8]; 0.517% in [9].
As to `Cc1nn(C)cc1CN(C)Cc1cc2c(cc1OC(F)F)OCO2`, the Percent Effect in assay [1] was -4.54%; in assay [2], 0%; in [3] it was -4.17%; in assay [4], -1.2%; with Trypanosoma cruzi it was 1.07%; in assay [5], -0.744%. Also, the Percent Effect in assay [6] was -3.18%; in the assay filed under Homo sapiens, -8.11%; in assay [7], -1.07%; in [8] it was 3.7%; in [9] it was -3.28%.
Regarding `CO[C@@H]1CC[C@H]2[C@H]1OCCN2C(=O)COc1ccc(F)cc1`, the Percent Effect in assay [1] is 0.9%; in assay [2] it was -2.7%; in assay [3] it was 12.4%; in assay [4], 0.225%; in the assay with Trypanosoma cruzi, -4.01%; in assay [5], 3.5%. The Percent Effect in assay [6] is 15.3%; in the assay listed under Homo sapiens it was 3.76%; in assay [7], 4.32%; in assay [8], -2.56%; in assay [9], 0.177%.
Regarding `O=C(NCCn1ccnc1)NCC(c1ccco1)N1CCCCC1` (stereo unspecified), the Percent Effect in [1] is -3.12%; in assay [2] it was 2.6%; in assay [3], 4.65%; in [4], 2.57%; with Trypanosoma cruzi, -4.41%; in assay [5], 1.9%. For the same compound, the Percent Effect in [6] is 3.64%; in the assay listed under Homo sapiens, 13.9%; in assay [7] it was 2.86%; in assay [8], 2.35%; in assay [9], -18.2%.
With `COc1ccc(CCN2CCCC(Cn3nc(C)nc3C)C2)cc1` (stereo unspecified), the Percent Effect in assay [1] is -1.76%; in [2] it was -11.4%; in assay [3] it was -0.842%; in [4], 1.01%; with Trypanosoma cruzi, 2.77%; in [5], -2.8%. Besides, the Percent Effect is 8.58% in assay [6]; -4.76% in the assay filed under Homo sapiens; 8.33% in [7]; 10.1% in [8]; -19.5% in assay [9].
In the case of `Cc1cc(C)n(CC2CCCN2C(=O)c2ccc3[nH]nnc3c2)n1` (stereo unspecified), the Percent Effect in assay [1] is -4.12%; in assay [2] it was 5.48%; in assay [3], 5.75%; in assay [4] it was 0.134%; in the assay with Trypanosoma cruzi, -2.35%; in assay [5], 5.46%. Also, the Percent Effect in assay [6] was 14.4%; in the assay filed under Homo sapiens, 4.89%; in assay [7], 1.07%; in [8], 10%; in assay [9], -3.11%.
`COc1ccc(CN2CC[C@@H](O)[C@@H]2Cc2ccccc2)cc1`: the Percent Effect in assay [1] was -7.82%; in [2], -1.33%; in assay [3], 7.1%; in assay [4], -1.98%; with Trypanosoma cruzi, -0.589%; in assay [5], -6.16%. Besides, the Percent Effect is 0.924% in assay [6]; 9.5% in the assay filed under Homo sapiens; -3.17% in [7]; -2.56% in assay [8]; -5.37% in [9].
Regarding `O=C(NC1CC(=O)N(Cc2cccc(F)c2)C1)c1ccncc1` (stereo unspecified), the Percent Effect in assay [1] is -2.44%; in assay [2] it was -8.11%; in assay [3], 4.25%; in assay [4] it was -3.94%; in the assay with Trypanosoma cruzi it was -1.93%; in [5], -0.476%. For the same compound, the Percent Effect in assay [6] was 10.7%; in the assay filed under Homo sapiens, 1.72%; in assay [7], 1.59%; in assay [8], 4.88%; in assay [9], 0.971%.
`COc1ccc(CNC(=O)NC(C)Cn2cccn2)cc1O` (stereo unspecified): the Percent Effect was -1.61% in [1]; 5.2% in [2]; -4.12% in assay [3]; 3.12% in assay [4]; 2.64% in the assay with Trypanosoma cruzi; -1.47% in [5]. Further, the Percent Effect in assay [6] is 3.15%; in the assay listed under Homo sapiens, 25.9%; in [7] it was 3.81%; in [8], 11.8%; in assay [9] it was -15.6%.
Turning to `CSCC(=O)N1CCCC(n2ccnc2C(C)C)C1` (stereo unspecified), the Percent Effect is -0.321% in assay [1]; 15.8% in [2]; -1.19% in assay [3]; -13.5% in [4]; -6.63% with Trypanosoma cruzi; 5.4% in assay [5]. The Percent Effect in [6] is 6.01%; in the assay listed under Homo sapiens it was -1.49%; in [7], 8.37%; in assay [8], 18.5%; in assay [9], -9.2%.
As for `Cc1cc(C)n(CC2CCCN2CC(=O)NC2CCOCC2)n1` (stereo unspecified), the Percent Effect was -8.59% in assay [1]; 10.4% in assay [2]; 1.94% in assay [3]; 3.84% in [4]; -3.93% in the assay with Trypanosoma cruzi; 2.13% in assay [5]. The Percent Effect is 3.21% in [6]; -10% in the assay listed under Homo sapiens; 1.94% in assay [7]; 9.76% in [8]; -3.99% in assay [9].

The record behind these values is ChEMBL document CHEMBL3988442, “University of Dundee, Small-Polar-MMV Screening Library” (2021).
